Data: PubChem BioAssay (NCI)
This is part of a sample that, as a whole, favours compounds with a hit. Of some 83,000 tested, about 20% had one in any assay.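 Treatment: one concentration, 48 hours, 96-well format. Scoring: percent growth, with anything below 10 considered active.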 Unmarked numbers belong to inactive results. Activity calls are given as the source filed them.

Legend:
Experiment in all cases: NCI-60 one-dose screen, 48 h (100 = growth as untreated, 0 = no growth, -100 = all killed)
NCI-H23 lung = details: 10 µM
NCI-H460 lung = details: 10 µM
NCI-H522 lung = details: 10 µM
K-562 leukemia = details: 10 µM
RXF 393 renal = details: 10 µM
U251 CNS = details: 10 µM
PC-3 prostate = details: 10 µM
MOLT-4 leukemia = details: 10 µM
SR leukemia = details: 10 µM
MDA-MB-468 breast = details: 10 µM unless noted
OVCAR-5 ovarian = details: 10 µM
OVCAR-3 ovarian = details: 10 µM
NCI-H226 lung = details: 10 µM
MDA-MB-231 breast = details: 10 µM
LOX IMVI melanoma = details: 10 µM
CAKI-1 renal = details: 10 µM
HS 578T breast = details: 10 µM
SW-620 colon = details: 10 µM
EKVX NSCLC = details: 10 µM
T-47D breast = details: 10 µM

SMILES | growth (NCI-H23 lung) | growth (NCI-H460 lung) | growth (NCI-H522 lung) | growth (K-562 leukemia) | growth (RXF 393 renal) | growth (U251 CNS) | growth (PC-3 prostate) | growth (MOLT-4 leukemia) | growth (SR leukemia) | growth (MDA-MB-468 breast) | growth (OVCAR-5 ovarian) | growth (OVCAR-3 ovarian) | growth (NCI-H226 lung) | growth (MDA-MB-231 breast) | growth (LOX IMVI melanoma) | growth (CAKI-1 renal) | growth (HS 578T breast) | growth (SW-620 colon) | growth (EKVX NSCLC) | growth (T-47D breast)
C#CC[Se]C(=O)c1ccc2n[se]nc2c1 | 77% | 63.9% | 51.9% | 4.82% (active) | 70.8% | 73.2% | 39.6% | 22.9% | 3.84% (active) | 25.9% |  |  |  |  |  |  |  |  |  | 
O=C(/C=C/c1cccc(Br)c1)c1nc2ccccc2n1Cc1ccc(F)cc1 | 34% | 33.1% | 59.4% | 5.36% (active) | 6.83% (active) |  | 23.8% | 3.41% (active) | -7.31% (active) | 4.89% (active) | 53.7% | 22.1% |  |  |  |  |  |  |  | 
C[C@H]1[C@@H](CC(=O)N[C@@H](Cc2coc3ccccc23)B(O)O)O[C@@H]2OC3(C)CC[C@H]4[C@H](C)CC[C@@H]1[C@@]24OO3 | -65.9% (active) | -28.2% (active) |  | 4.86% (active) | -88.4% (active) |  |  | 8.41% (active) | 17.4% | -60.6% (active) | -57.1% (active) |  | -28.1% (active) | -92% (active) | -92.3% (active) | 25.2% | -4.2% (active) | 2.66% (active) |  | 
CC1=C(COCCOC(=O)c2ccc(S(=O)(=O)F)cc2)C2=C(C)C3(CC3)[C@@](C)(O)C(=O)C2=C1 | -85.6% (active) |  |  | 32.6% | -81.4% (active) | 4.59% (active) | 8.96% (active) | 36% |  | -87.5% (active) | -43.7% (active) |  | -39.9% (active) | -27.2% (active) | -62.7% (active) | -1.85% (active) | -12.9% (active) | 62.3% | -32.7% (active) | -13.2% (active)
O=C(/C=C/c1ccc(F)cc1)c1nc2ccccc2n1Cc1ccc(Br)cc1 | -75.4% (active) | -59.4% (active) | -64% (active) | -12.7% (active) | -91.1% (active) |  | -39.4% (active) | -13.4% (active) | -19.5% (active) |  | -55.1% (active) | -73.6% (active) |  |  |  |  |  |  | -91.5% (active) | -52.5% (active)
CC[C@]12C=CCN3CC[C@@]4(c5ccc(OC)cc5N(C)[C@H]4[C@@](O)(C(=O)OC)[C@@H]1OC(=O)CCCC[P+](C1CCCCC1)(C1CCCCC1)C1CCCCC1)[C@@H]32 | -9.66% (active) |  | -71.8% (active) | 7.48% (active) | -73.8% (active) |  |  | -5.16% (active) | 19.5% |  | 5.84% (active) | -60.3% (active) | -22% (active) | -92.8% (active) | -96.1% (active) |  | -35% (active) | 2.08% (active) |  | 
C#CCCCN(CCNc1ccnc2cc(Cl)ccc12)C(=O)CCC(=O)O[C@@H]1O[C@@H]2OC3(C)CC[C@H]4[C@H](C)CC[C@@H]([C@H]1C)[C@@]24OO3 | 35.7% | 40.6% | 8.38% (active) | 13% | 34.3% | 45.7% | 37% | -4.65% (active) | -21.9% (active) |  |  |  | 44.9% | 64.2% | -40.9% (active) |  | 44.1% | 33.2% |  | 27.9%
CC[C@]12C=CCN3CC[C@@]4(c5ccc(OC)cc5N(C)[C@H]4[C@@](O)(C(=O)OC)[C@@H]1OC(=O)CCCC[P+](c1ccc(C)cc1)(c1ccc(C)cc1)c1ccc(C)cc1)[C@@H]32 | -92.4% (active) |  | -82.7% (active) | 0.797% (active) | -87.6% (active) | -93.6% (active) | -73.2% (active) | -25% (active) | 25.8% | -92.5% (active) |  | -77.1% (active) | -78.6% (active) | -97.2% (active) | -94.5% (active) | -95.2% (active) | -69.9% (active) | -88.1% (active) |  | 
C[C@H]1[C@H](OC(=O)CCC(=O)N(CCCc2cn(-c3ccc(C#N)cc3)nn2)CCNc2ccnc3cc(Cl)ccc23)O[C@@H]2OC3(C)CC[C@H]4[C@H](C)CC[C@@H]1[C@@]24OO3 | 47.3% | 58.2% | 7.88% (active) | 6.77% (active) | 40.1% | 51.9% | 33.9% | 4.41% (active) | -14.5% (active) | 46% | 54.5% | 45.2% | 60.3% | 62.9% | 13.3% |  | 43% | 18.2% |  | 32.1%
O=C(NC([Se])=NC1CCCCC1)c1ccccc1 | 19% |  | -30.9% (active) | 59.2% | 20.5% |  |  | 57.4% | 51.4% | 55% | 62.2% | 48.4% | 58.7% |  |  |  |  |  |  | 46%
CC(=O)Oc1ccccc1C(=O)NC([Se])=NC1CCCCC1 | -0.217% (active) |  |  | 61.8% | -68.3% (active) |  | 44.6% | 29.4% | 41.4% | -4.29% (active) |  | -68.1% (active) | -21% (active) |  |  | -75.4% (active) |  |  | -59% (active) | 
COC(=O)CCn1c(-c2ccc(-n3cc(-c4ccc(O[C@H]5O[C@@H]6OC7(C)CC[C@H]8[C@H](C)CC[C@@H]([C@H]5C)[C@@]68OO7)cc4)nn3)cc2)nc2ccccc21 | 13.6% |  |  | 21% | 37.3% |  |  | 11% | -11.8% (active) | 11.1% |  |  | 32.8% | 35% | -54.5% (active) | 13.7% | 30.3% | 23.9% |  | 14.9%
CC12OOC(C)(OO1)C2CCC(=O)NCCCNc1ccnc2cc(Cl)ccc12 (centres undefined) | 68.8% | 88.6% | -77.8% (active) | 4.06% (active) | 4.73% (active) | 101% | 84.1% | 34.6% | -36.1% (active) | -52.7% (active) |  |  |  | 82.7% | -92.8% (active) | -93.3% (active) | 103% | 18.9% | 85.6% | 40%
COCCOCCOCCOc1ccc(-n2cc(-c3ccc(O[C@H]4O[C@@H]5OC6(C)CC[C@H]7[C@H](C)CC[C@@H]([C@H]4C)[C@@]57OO6)cc3)nn2)cc1 | 27.2% | 70.6% | -21.3% (active) | 28.6% | 69.4% | 73% |  | 21.2% | 33.8% | 13.3% | 72% |  |  | 79.9% | 36.1% | 25% | 43.9% | 27.7% |  | 17.3%
CCOP(=O)(OCC)C(NC(C)=O)C(=O)SCCN (centres undefined) | 101% |  |  | 100% |  |  |  | 105% | 98.4% | 124% | 104% |  | 106% | 99.2% | 92.1% | 101% | 100% | 112% |  | 99.6%
O=C(/C=C/c1ccco1)c1nc2ccccc2n1Cc1ccc(F)cc1 | 65.2% | 70.9% | 62.1% | 20.7% | 33.3% | 40.9% |  | 6.46% (active) | 23.6% | 24% | 89.4% |  |  |  |  |  |  |  |  | 
CC(C)N=C([Se])NC(=O)c1cccs1 | -33.4% (active) | 0.572% (active) | 41.1% | 71% | 21.6% | 12.2% | 8.44% (active) | 15.4% | 2.39% (active) | 64.4% | -22.6% (active) | 66.3% | 64.6% |  |  |  |  |  |  | 
COC(=O)C[C@](O)(CCC(C)C)C(=O)O[C@H]1C(OC)=C[C@@]23CCCN2CCc2cc4c(cc2[C@@H]13)OCO4 | -54.3% (active) |  |  | 4.01% (active) | -30.5% (active) |  |  | -5.07% (active) | -26.7% (active) | -39.7% (active) | -20.4% (active) | -36.9% (active) | -20.4% (active) | -30.3% (active) | -82.4% (active) |  | -25.8% (active) | -27.9% (active) |  | 
COc1cc2cc(C(=O)N3C[C@@H](CCl)c4c3cc(OC(=O)N3CCN(C(=O)CCC(=O)N5CCN(C)CC5)[C@@H]5CSSC[C@@H]53)c3ccccc43)[nH]c2c(OC)c1OC | -93% (active) | -67.7% (active) |  | -17.8% (active) | -91.2% (active) | -71.2% (active) | -10.5% (active) | 0.371% (active) | -12.9% (active) | -91.5% (active) |  | 16.4% | -11.6% (active) | -94.2% (active) | -100% (active) |  | -15.6% (active) | -23.4% (active) |  | 
O=C(/C=C/c1ccco1)c1nc2ccccc2n1Cc1ccc(Br)cc1 | 27.4% |  |  | 7% (active) | -1.81% (active) | 18.2% |  | 3.6% (active) | 4.72% (active) | -14.5% (active) |  |  | 48.2% |  |  |  |  |  |  | 
O=C(/C=C/c1ccc(Cl)cc1)c1nc2ccccc2n1Cc1ccc(F)cc1 | 33.4% |  | 34.9% | 5.25% (active) | 19% | -62.8% (active) |  | -0.463% (active) | -8.72% (active) | -5.26% (active) | 19.1% | 22.7% | 36.6% |  |  | 41.8% |  |  | 20.4% | 7.93% (active)
